From PubChem BioAssay AID602142 (NMMLSC, 2011)
Values joined by “and” are separate entries in the source; they are usually repeats but may differ in a detail not shown here. Identical values can stand only once. This is one part of the list. Values without a mark were called inactive. How the calls were made is not given here.

Each compound was assayed against Lethal factor (Bacillus anthracis) (UniProt P15917) (assay: anthrax lethal factor cleavage blockers – biochemical, multiplex microsphere, cherry pick 1, confirmation (AID 602142)). Conditions: multiplex microsphere protease cleavage assay, LF; at 10 µM; active compounds read high.
Lethal factor (Bacillus anthracis), sequence (P15917 whole entry, looked up): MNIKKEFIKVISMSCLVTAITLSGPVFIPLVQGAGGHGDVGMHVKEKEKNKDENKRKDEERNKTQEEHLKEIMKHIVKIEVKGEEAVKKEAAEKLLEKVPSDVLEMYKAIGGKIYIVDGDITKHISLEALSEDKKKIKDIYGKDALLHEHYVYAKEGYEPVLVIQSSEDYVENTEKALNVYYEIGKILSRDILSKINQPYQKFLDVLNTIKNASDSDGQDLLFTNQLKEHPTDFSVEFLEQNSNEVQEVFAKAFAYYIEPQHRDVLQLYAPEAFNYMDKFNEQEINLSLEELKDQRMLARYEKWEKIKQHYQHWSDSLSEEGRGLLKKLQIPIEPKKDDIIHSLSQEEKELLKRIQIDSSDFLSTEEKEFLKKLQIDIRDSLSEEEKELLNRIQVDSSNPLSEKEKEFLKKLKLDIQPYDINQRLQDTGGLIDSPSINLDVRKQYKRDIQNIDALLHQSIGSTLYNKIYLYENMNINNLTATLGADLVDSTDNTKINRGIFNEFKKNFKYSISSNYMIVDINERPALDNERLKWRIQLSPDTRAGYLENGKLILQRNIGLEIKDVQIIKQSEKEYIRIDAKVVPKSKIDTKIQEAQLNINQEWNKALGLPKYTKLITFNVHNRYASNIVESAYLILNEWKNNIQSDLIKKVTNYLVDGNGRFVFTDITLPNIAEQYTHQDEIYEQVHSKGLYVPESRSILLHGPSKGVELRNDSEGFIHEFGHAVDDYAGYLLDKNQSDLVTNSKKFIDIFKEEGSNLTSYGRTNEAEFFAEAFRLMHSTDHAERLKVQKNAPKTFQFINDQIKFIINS
`CCOc1nnc(C)c2c(C)n(-c3cccc(Cl)c3)nc12` was tested, and the inhibition was 3.5%.
Compound `COc1ccccc1-n1c(-c2cc(-c3ccco3)[nH]n2)n[nH]c1=S` has an inhibition of 2.2%.
`Nc1ccccc1Sc1cc(Cl)nnc1Cl` was tested, and the inhibition was -3.5%.
`CC1CCN(C(=O)c2ccc(S(=O)(=O)Cc3cc(F)ccc3F)c([N+](=O)[O-])c2)CC1` was tested, and the inhibition was 1.6%.
`Cc1c(NC(=O)c2cccnc2)c(=O)n(-c2ccccc2)n1C` was tested, and the inhibition was 4.2%.
Work on `Cc1ccc(C(=O)COc2cccc(NC(=O)c3ccco3)c2)cc1` yielded an inhibition of -1.8%.
`CCN1CCN(C(C(=O)NC2CCCC2)c2cc3c(cc2[N+](=O)[O-])OCO3)CC1` (configuration not stated) gave an inhibition of 1.5%.
For `COc1ccc(NS(=O)(=O)c2cc(C(=O)Nc3ccccc3C(=O)O)ccc2C)cc1`, the inhibition was -2.7%.
In the case of `COc1ccc(C(=O)Nc2nc(-c3ccc(OC)cc3)c(-c3ccc([N+](=O)[O-])cc3)s2)cc1`, the inhibition is reported as 15.9%.
`CCOc1ccc(NC(=O)CC(Cc2ccc(Cl)cc2)C(=O)O)cc1` (configuration not stated) showed an inhibition of 2.3%.
In the case of `CC(=O)c1cccc(NC(=O)N2CCCC2C(=O)NCCc2ccccc2)c1` (configuration not stated), the inhibition is reported as 4.9%.
`CCCSc1nc2sc3c(c2c(=O)n1-c1ccc(OC)cc1)CCN(C)C3` gave an inhibition of 4.5%.
`CN1CCN(c2ccc(NC(=O)c3ccccc3)cc2)CC1` gave an inhibition of 4.8%.
Work on `COc1ccccc1C1CCN(C(=S)Nc2ccc(Br)cc2)CC1` yielded an inhibition of 1.5%.
In the case of `COC(=O)CN(c1nc(C)c(Cl)c(OC)n1)S(=O)(=O)c1ccc(C)cc1`, the inhibition is reported as 2.2%.
Compound `Brc1ccc2ncnc(NCc3cccnc3)c2c1` has an inhibition of -1.9%.
`Cc1ccc(-c2nc(-c3cccnc3)sc2CC(=O)Nc2ccc(C)c(Cl)c2)cc1` was tested, and the inhibition was 1.7%.
In the case of `CC(=O)Nc1ccc(Oc2ccc3c(c2)C(=O)NC3=O)cc1`, the inhibition is reported as 0.6%.
`COc1ccc(N(CC(=O)NCCSCc2cccc(Cl)c2)S(C)(=O)=O)cc1` gave an inhibition of -1.8%.
Work on `Cc1onc(-c2ccccc2Cl)c1C(=O)NCCn1ccc2ccccc21` yielded an inhibition of 4.3%.
`COc1ccc(C2CC(c3cccs3)=NN2c2nc(C)c(C(C)=O)s2)cc1OC` (configuration not stated) was tested, and the inhibition was 10.5% and 15.1%.
In the case of `Cc1ccc2[nH]cc(CCNC(=O)C3CCCCC3)c2c1`, the inhibition is reported as 3.7%.
